# How the values were obtained:
# Experiment in all cases: SPOT peptide array binding signal intensity (averaged, normalized) (arbitrary units (background-subtracted, floor 0; scale differs between SH3 domains)); higher = stronger binding of the SH3 domain to the peptide
# AgAbp1 = biological target: AgAbp1
# Method: (§1)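 GST-tagged SH3 domains from S. cerevisiae (Sc), A. gossypii (Ag), C. albicans (Ca) and S. pombe (Sp) were incubated at 10 ug/ml overnight at 4 C on cellulose SPOT membranes carrying 292 synthetic 15-mer peptides mined from the S. cerevisiae proteome (cysteines replaced by serines). Binding was detected with anti-GST antibody, HRP secondary and chemiluminescence, quantified with Genespotter, and reported as normalized spot intensities averaged over biological replicates.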
# AgBbc1 = biological target: AgBbc1
# Method: as §1
# AgBem1-D1 = biological target: AgBem1-D1
# Method: as §1
# AgBzz1-D1 = biological target: AgBzz1-D1
# Method: as §1
# AgBzz1-D2 = biological target: AgBzz1-D2
# Method: as §1
# AgCyk3 = biological target: AgCyk3
# Method: as §1
# AgFus1 = biological target: AgFus1
# Method: as §1
# AgHof1 = biological target: AgHof1
# Method: as §1
# AgHse1 = biological target: AgHse1
# Method: as §1
# AgLsb1 = biological target: AgLsb1
# Method: as §1
# AgLsb4 = biological target: AgLsb4
# Method: as §1
# AgMyo5 = biological target: AgMyo5
# Method: as §1
# AgNbp2 = biological target: AgNbp2
# Method: as §1
# AgRvs167 = biological target: AgRvs167
# Method: as §1
# AgSho1 = biological target: AgSho1
# Method: as §1
# AgSla1-D1-D2 = biological target: AgSla1-D1-D2
# Method: as §1
# AgSla1-D3 = biological target: AgSla1-D3
# Method: as §1
# CaAbp1-D1 = biological target: CaAbp1-D1
# Method: as §1
# CaAbp1-D2 = biological target: CaAbp1-D2
# Method: as §1
# CaBbc1 = biological target: CaBbc1
# Method: as §1
# CaBem1-D1 = biological target: CaBem1-D1
# Method: as §1
# CaBzz1-D1 = biological target: CaBzz1-D1
# Method: as §1
# CaBzz1-D2 = biological target: CaBzz1-D2
# Method: as §1
# CaCyk3 = biological target: CaCyk3
# Method: as §1
# CaFus1 = biological target: CaFus1
# Method: as §1
# CaHof1 = biological target: CaHof1
# Method: as §1
# CaHse1 = biological target: CaHse1
# Method: as §1
# CaLsb1 = biological target: CaLsb1
# Method: as §1
# CaLsb4 = biological target: CaLsb4
# Method: as §1
# CaMyo5 = biological target: CaMyo5
# Method: as §1
# CaNbp2 = biological target: CaNbp2
# Method: as §1
# CaRvs167 = biological target: CaRvs167
# Method: as §1
# CaRvs167-3 = biological target: CaRvs167-3
# Method: as §1
# CaSho1 = biological target: CaSho1
# Method: as §1
# CaSla1-D1-D2 = biological target: CaSla1-D1-D2
# Method: as §1
# CaSla1-D3 = biological target: CaSla1-D3
# Method: as §1
# ScAbp1 = biological target: ScAbp1
# Method: as §1
# ScBbc1 = biological target: ScBbc1
# Method: as §1
# ScBem1-D1 = biological target: ScBem1-D1
# Method: as §1
# ScBzz1-D1 = biological target: ScBzz1-D1
# Method: as §1
# ScBzz1-D2 = biological target: ScBzz1-D2
# Method: as §1
# ScCyk3 = biological target: ScCyk3
# Method: as §1
# ScFus1 = biological target: ScFus1
# Method: as §1
# ScHof1 = biological target: ScHof1
# Method: as §1
# ScHse1 = biological target: ScHse1
# Method: as §1
# ScLsb1 = biological target: ScLsb1
# Method: as §1
# ScLsb2 = biological target: ScLsb2
# Method: as §1
# ScLsb3 = biological target: ScLsb3
# Method: as §1
# ScLsb4 = biological target: ScLsb4
# Method: as §1
# ScMyo3 = biological target: ScMyo3
# Method: as §1
# ScMyo5 = biological target: ScMyo5
# Method: as §1
# ScNbp2 = biological target: ScNbp2
# Method: as §1
# ScPex13 = biological target: ScPex13
# Method: as §1
# ScRvs167 = biological target: ScRvs167
# Method: as §1
# ScSho1 = biological target: ScSho1
# Method: as §1
# ScSla1-D1-D2 = biological target: ScSla1-D1-D2
# Method: as §1
# ScSla1-D3 = biological target: ScSla1-D3
# Method: as §1
# SpAbp1-D1 = biological target: SpAbp1-D1
# Method: as §1
# SpBbc1 = biological target: SpBbc1
# Method: as §1
# SpBzz1-D1 = biological target: SpBzz1-D1
# Method: as §1
# SpBzz1-D2 = biological target: SpBzz1-D2
# Method: as §1
# SpCyk3 = biological target: SpCyk3
# Method: as §1
# SpHof1 = biological target: SpHof1
# Method: as §1
# SpHof1-2 = biological target: SpHof1-2
# Method: as §1
# SpHof1-3 = biological target: SpHof1-3
# Method: as §1
# SpHse1 = biological target: SpHse1
# Method: as §1
# SpLsb1 = biological target: SpLsb1
# Method: as §1
# SpLsb4 = biological target: SpLsb4
# Method: as §1
# SpMyo1 = biological target: SpMyo1
# Method: as §1
# SpNbp2 = biological target: SpNbp2
# Method: as §1
# SpPex13 = biological target: SpPex13
# Method: as §1
# SpRvs167 = biological target: SpRvs167
# Method: as §1
# SpSla1-D1-D2 = biological target: SpSla1-D1-D2
# Method: as §1
# SpSla1-D3 = biological target: SpSla1-D3
# Method: as §1
binder,measurement,setting,value
KRKRRLPVSEDTNTK,SPOT peptide array binding signal intensity,AgAbp1,42.5
same,SPOT peptide array binding signal intensity,AgBbc1,25
same,SPOT peptide array binding signal intensity,AgBem1-D1,322
same,SPOT peptide array binding signal intensity,AgBzz1-D1,26.5
same,SPOT peptide array binding signal intensity,AgBzz1-D2,47.5
same,SPOT peptide array binding signal intensity,AgCyk3,1
same,SPOT peptide array binding signal intensity,AgFus1,519
same,SPOT peptide array binding signal intensity,AgHof1,87
same,SPOT peptide array binding signal intensity,AgHse1,656
same,SPOT peptide array binding signal intensity,AgLsb1,1.5
same,SPOT peptide array binding signal intensity,AgLsb4,46.5
same,SPOT peptide array binding signal intensity,AgMyo5,1.5
same,SPOT peptide array binding signal intensity,AgNbp2,213
same,SPOT peptide array binding signal intensity,AgRvs167,3.5
same,SPOT peptide array binding signal intensity,AgSho1,53
same,SPOT peptide array binding signal intensity,AgSla1-D1-D2,25.5
same,SPOT peptide array binding signal intensity,AgSla1-D3,7
same,SPOT peptide array binding signal intensity,CaAbp1-D1,514
same,SPOT peptide array binding signal intensity,CaAbp1-D2,626
same,SPOT peptide array binding signal intensity,CaBbc1,97
same,SPOT peptide array binding signal intensity,CaBem1-D1,3
same,SPOT peptide array binding signal intensity,CaBzz1-D1,85
same,SPOT peptide array binding signal intensity,CaBzz1-D2,69.8
same,SPOT peptide array binding signal intensity,CaCyk3,24
same,SPOT peptide array binding signal intensity,CaFus1,1030
same,SPOT peptide array binding signal intensity,CaHof1,0.5
same,SPOT peptide array binding signal intensity,CaHse1,49
same,SPOT peptide array binding signal intensity,CaLsb1,0.75
same,SPOT peptide array binding signal intensity,CaLsb4,154
same,SPOT peptide array binding signal intensity,CaMyo5,3
KTKQQKPAIPQKKSF,SPOT peptide array binding signal intensity,AgAbp1,2190
same,SPOT peptide array binding signal intensity,AgBbc1,16.5
same,SPOT peptide array binding signal intensity,AgBem1-D1,7
same,SPOT peptide array binding signal intensity,AgBzz1-D1,73
same,SPOT peptide array binding signal intensity,AgBzz1-D2,21
same,SPOT peptide array binding signal intensity,AgCyk3,≤ 0
same,SPOT peptide array binding signal intensity,AgFus1,≤ 0
same,SPOT peptide array binding signal intensity,AgHof1,35.5
same,SPOT peptide array binding signal intensity,AgHse1,≤ 0
same,SPOT peptide array binding signal intensity,AgLsb1,≤ 0
same,SPOT peptide array binding signal intensity,AgLsb4,1.5
same,SPOT peptide array binding signal intensity,AgMyo5,4
same,SPOT peptide array binding signal intensity,AgNbp2,14
same,SPOT peptide array binding signal intensity,AgRvs167,0.333
same,SPOT peptide array binding signal intensity,AgSho1,≤ 0
same,SPOT peptide array binding signal intensity,AgSla1-D1-D2,17
same,SPOT peptide array binding signal intensity,AgSla1-D3,19.5
same,SPOT peptide array binding signal intensity,CaAbp1-D1,4040
same,SPOT peptide array binding signal intensity,CaAbp1-D2,6440
same,SPOT peptide array binding signal intensity,CaBbc1,149
same,SPOT peptide array binding signal intensity,CaBem1-D1,3
same,SPOT peptide array binding signal intensity,CaBzz1-D1,742
same,SPOT peptide array binding signal intensity,CaBzz1-D2,584
same,SPOT peptide array binding signal intensity,CaCyk3,2
same,SPOT peptide array binding signal intensity,CaFus1,≤ 0
same,SPOT peptide array binding signal intensity,CaHof1,2
same,SPOT peptide array binding signal intensity,CaHse1,1.75
same,SPOT peptide array binding signal intensity,CaLsb1,≤ 0
same,SPOT peptide array binding signal intensity,CaLsb4,≤ 0
same,SPOT peptide array binding signal intensity,CaMyo5,1.5
same,SPOT peptide array binding signal intensity,CaNbp2,≤ 0
same,SPOT peptide array binding signal intensity,CaRvs167,2.33
same,SPOT peptide array binding signal intensity,CaRvs167-3,1.5
same,SPOT peptide array binding signal intensity,CaSho1,≤ 0
same,SPOT peptide array binding signal intensity,CaSla1-D1-D2,1260
same,SPOT peptide array binding signal intensity,CaSla1-D3,≤ 0
same,SPOT peptide array binding signal intensity,ScAbp1,1480
same,SPOT peptide array binding signal intensity,ScBbc1,3
same,SPOT peptide array binding signal intensity,ScBem1-D1,15
same,SPOT peptide array binding signal intensity,ScBzz1-D1,37
same,SPOT peptide array binding signal intensity,ScBzz1-D2,19.5
same,SPOT peptide array binding signal intensity,ScCyk3,≤ 0
same,SPOT peptide array binding signal intensity,ScFus1,≤ 0
same,SPOT peptide array binding signal intensity,ScHof1,7.75
same,SPOT peptide array binding signal intensity,ScHse1,54.5
same,SPOT peptide array binding signal intensity,ScLsb1,4
same,SPOT peptide array binding signal intensity,ScLsb2,≤ 0
same,SPOT peptide array binding signal intensity,ScLsb3,328
same,SPOT peptide array binding signal intensity,ScLsb4,≤ 0
same,SPOT peptide array binding signal intensity,ScMyo3,19
same,SPOT peptide array binding signal intensity,ScMyo5,4.75
same,SPOT peptide array binding signal intensity,ScNbp2,≤ 0
same,SPOT peptide array binding signal intensity,ScPex13,0.75
same,SPOT peptide array binding signal intensity,ScRvs167,4.67
same,SPOT peptide array binding signal intensity,ScSho1,3
same,SPOT peptide array binding signal intensity,ScSla1-D1-D2,213
same,SPOT peptide array binding signal intensity,ScSla1-D3,7.25
same,SPOT peptide array binding signal intensity,SpAbp1-D1,1420
same,SPOT peptide array binding signal intensity,SpBbc1,2.5
same,SPOT peptide array binding signal intensity,SpBzz1-D1,256
same,SPOT peptide array binding signal intensity,SpBzz1-D2,2
same,SPOT peptide array binding signal intensity,SpCyk3,≤ 0
same,SPOT peptide array binding signal intensity,SpHof1,0.5
same,SPOT peptide array binding signal intensity,SpHof1-2,5.75
same,SPOT peptide array binding signal intensity,SpHof1-3,134
same,SPOT peptide array binding signal intensity,SpHse1,3.75
same,SPOT peptide array binding signal intensity,SpLsb1,5.5
same,SPOT peptide array binding signal intensity,SpLsb4,22.5
same,SPOT peptide array binding signal intensity,SpMyo1,5
same,SPOT peptide array binding signal intensity,SpNbp2,≤ 0
same,SPOT peptide array binding signal intensity,SpPex13,≤ 0
same,SPOT peptide array binding signal intensity,SpRvs167,1
same,SPOT peptide array binding signal intensity,SpSla1-D1-D2,3
same,SPOT peptide array binding signal intensity,SpSla1-D3,1
ALKQKKIPPPFKPHL,SPOT peptide array binding signal intensity,SpBzz1-D2,≤ 0
same,SPOT peptide array binding signal intensity,SpCyk3,≤ 0
same,SPOT peptide array binding signal intensity,SpHof1,≤ 0
same,SPOT peptide array binding signal intensity,SpHof1-2,≤ 0
same,SPOT peptide array binding signal intensity,SpHof1-3,39.5
same,SPOT peptide array binding signal intensity,SpHse1,23
same,SPOT peptide array binding signal intensity,SpLsb1,≤ 0
same,SPOT peptide array binding signal intensity,SpLsb4,≤ 0
same,SPOT peptide array binding signal intensity,SpMyo1,≤ 0
same,SPOT peptide array binding signal intensity,SpNbp2,≤ 0
same,SPOT peptide array binding signal intensity,SpPex13,≤ 0
same,SPOT peptide array binding signal intensity,SpRvs167,≤ 0
same,SPOT peptide array binding signal intensity,SpSla1-D1-D2,≤ 0
same,SPOT peptide array binding signal intensity,SpSla1-D3,≤ 0
